Results: paper PMC7862700, “An all-to-all approach to the identification of sequence-specific readers for epigenetic DNA modifications on cytosine”

How the values were obtained:
Experiment in all cases: DAPPL (digital affinity profiling via proximity ligation, sequencing); 10 mM Tris-HCl pH 7.5, 50 mM NaCl, 1 mM DTT, 4% glycerol, room temperature, 30 min; GST-TFs on glutathione beads, 16-mer random dsDNA library, 0.1% formaldehyde crosslink after washing; high values mean tight binding
[1] = target: T1, FEV (Homo sapiens, UniProt Q99581 1-238); conditions: protein: recombinant; tags: N-terminal GST; dsDNA, one strand shown
T1 sequence: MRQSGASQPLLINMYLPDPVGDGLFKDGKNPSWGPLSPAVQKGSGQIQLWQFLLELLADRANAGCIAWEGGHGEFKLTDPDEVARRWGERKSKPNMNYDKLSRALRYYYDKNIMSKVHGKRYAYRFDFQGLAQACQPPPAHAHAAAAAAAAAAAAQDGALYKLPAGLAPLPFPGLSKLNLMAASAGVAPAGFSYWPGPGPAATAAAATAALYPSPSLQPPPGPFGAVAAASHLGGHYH
Summary of the method: (§1)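 Human transcription factors were made in yeast as GST fusions, captured on glutathione beads and barcoded with DNA. With a tag-only sample included, the pool was incubated with 200 nmole of a random double-stranded 16-mer DNA library in Tris/NaCl/DTT/glycerol buffer at room temperature for 30 min, then crosslinked with 0.1% formaldehyde after washing, ligated by proximity, amplified and sequenced. For binding signal, each hexamer's read frequency for a factor is divided by its frequency for the tag-only sample.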

[2] = target: ETV5 (Homo sapiens, UniProt P41161 1-510); conditions: protein: recombinant; tags: N-terminal GST; dsDNA, one strand shown
Summary of the method: as §1

[3] = target: HSF1 (Homo sapiens, UniProt Q00613 1-529); conditions: protein: recombinant; tags: N-terminal GST; chain copies: 3; dsDNA, one strand shown
Summary of the method: as §1

[4] = target: T2, SPIC (Homo sapiens, UniProt Q8N5J4 1-248); conditions: protein: recombinant; tags: N-terminal GST; dsDNA, one strand shown
T2 sequence: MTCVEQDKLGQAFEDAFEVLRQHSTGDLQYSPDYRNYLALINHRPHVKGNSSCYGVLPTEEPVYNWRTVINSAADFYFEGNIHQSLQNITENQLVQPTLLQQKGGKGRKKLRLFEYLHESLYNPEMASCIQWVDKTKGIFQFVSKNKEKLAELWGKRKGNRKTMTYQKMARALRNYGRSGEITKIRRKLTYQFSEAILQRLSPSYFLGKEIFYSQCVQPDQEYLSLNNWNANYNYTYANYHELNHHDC
Summary of the method: as §1

[5] = target: ELF4 (Homo sapiens, UniProt Q99607 1-663); conditions: protein: recombinant; tags: N-terminal GST; dsDNA, one strand shown
Summary of the method: as §1

[6] = target: T3, ELK4 (Homo sapiens, UniProt P28324-2 1-405); conditions: protein: recombinant; tags: N-terminal GST; dsDNA, one strand shown
T3 sequence: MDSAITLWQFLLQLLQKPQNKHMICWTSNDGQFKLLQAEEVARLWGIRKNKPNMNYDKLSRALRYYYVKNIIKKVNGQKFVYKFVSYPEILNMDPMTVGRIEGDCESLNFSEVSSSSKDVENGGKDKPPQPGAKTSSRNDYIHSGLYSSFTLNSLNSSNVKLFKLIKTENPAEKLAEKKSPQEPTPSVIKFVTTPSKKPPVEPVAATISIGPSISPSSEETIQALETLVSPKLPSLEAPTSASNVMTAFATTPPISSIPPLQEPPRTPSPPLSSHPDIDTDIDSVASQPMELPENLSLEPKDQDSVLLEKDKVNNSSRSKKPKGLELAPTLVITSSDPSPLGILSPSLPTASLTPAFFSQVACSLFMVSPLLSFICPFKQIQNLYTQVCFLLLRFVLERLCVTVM
Summary of the method: as §1

[7] = target: T4, ETV2 (Homo sapiens, UniProt O00321 1-342); conditions: protein: recombinant; tags: N-terminal GST; dsDNA, one strand shown
T4 sequence: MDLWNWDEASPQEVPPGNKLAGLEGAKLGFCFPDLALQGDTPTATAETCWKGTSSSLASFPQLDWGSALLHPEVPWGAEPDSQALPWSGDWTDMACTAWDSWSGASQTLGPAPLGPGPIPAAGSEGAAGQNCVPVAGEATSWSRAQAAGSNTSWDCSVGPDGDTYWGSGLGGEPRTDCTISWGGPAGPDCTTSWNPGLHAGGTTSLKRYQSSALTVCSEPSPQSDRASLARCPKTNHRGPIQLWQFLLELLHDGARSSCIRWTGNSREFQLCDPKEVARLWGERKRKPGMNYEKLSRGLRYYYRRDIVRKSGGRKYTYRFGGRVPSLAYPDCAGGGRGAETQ
Summary of the method: as §1

[8] = target: T5, ELF3 (Homo sapiens, UniProt P78545 1-371); conditions: protein: recombinant; tags: N-terminal GST; dsDNA, one strand shown
T5 sequence: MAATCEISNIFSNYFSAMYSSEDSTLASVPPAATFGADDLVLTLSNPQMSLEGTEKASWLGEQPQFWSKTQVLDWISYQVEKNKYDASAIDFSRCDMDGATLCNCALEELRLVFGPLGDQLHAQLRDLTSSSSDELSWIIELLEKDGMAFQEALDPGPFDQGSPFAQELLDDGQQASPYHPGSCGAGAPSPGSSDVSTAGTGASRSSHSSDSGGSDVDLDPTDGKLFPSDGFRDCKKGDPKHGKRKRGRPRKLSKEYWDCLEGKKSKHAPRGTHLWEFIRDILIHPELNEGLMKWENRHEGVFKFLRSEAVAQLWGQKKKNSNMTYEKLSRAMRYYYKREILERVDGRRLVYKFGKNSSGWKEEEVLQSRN
Summary of the method: as §1

[9] = target: CRX (Homo sapiens, UniProt O43186 1-299); conditions: protein: recombinant; tags: N-terminal GST; dsDNA, one strand shown
Summary of the method: as §1

[10] = target: ETV1 (Homo sapiens, UniProt P50549 1-477); conditions: protein: recombinant; tags: N-terminal GST; dsDNA, one strand shown
Summary of the method: as §1

[11] = target: T6, ERF (Homo sapiens, UniProt P50548 1-548); conditions: protein: recombinant; tags: N-terminal GST; dsDNA, one strand shown
T6 sequence: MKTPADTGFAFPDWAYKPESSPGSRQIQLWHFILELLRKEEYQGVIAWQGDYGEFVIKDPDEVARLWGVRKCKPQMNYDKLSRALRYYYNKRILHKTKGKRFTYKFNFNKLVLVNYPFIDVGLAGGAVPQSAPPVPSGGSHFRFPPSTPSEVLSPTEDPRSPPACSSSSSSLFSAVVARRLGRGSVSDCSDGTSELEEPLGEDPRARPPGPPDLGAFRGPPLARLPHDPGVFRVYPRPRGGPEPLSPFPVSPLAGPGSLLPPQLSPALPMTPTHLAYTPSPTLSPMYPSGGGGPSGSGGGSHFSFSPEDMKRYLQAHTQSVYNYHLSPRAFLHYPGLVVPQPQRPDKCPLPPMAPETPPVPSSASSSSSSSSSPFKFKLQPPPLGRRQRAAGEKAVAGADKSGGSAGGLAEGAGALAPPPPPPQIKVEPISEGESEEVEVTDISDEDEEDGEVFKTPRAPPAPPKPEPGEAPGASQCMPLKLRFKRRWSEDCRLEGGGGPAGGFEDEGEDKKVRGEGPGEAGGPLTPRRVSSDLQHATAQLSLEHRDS
Summary of the method: as §1

[12] = target: T7, ETV3L (Homo sapiens, UniProt Q6ZN32 1-361); conditions: protein: recombinant; tags: N-terminal GST; dsDNA, one strand shown
T7 sequence: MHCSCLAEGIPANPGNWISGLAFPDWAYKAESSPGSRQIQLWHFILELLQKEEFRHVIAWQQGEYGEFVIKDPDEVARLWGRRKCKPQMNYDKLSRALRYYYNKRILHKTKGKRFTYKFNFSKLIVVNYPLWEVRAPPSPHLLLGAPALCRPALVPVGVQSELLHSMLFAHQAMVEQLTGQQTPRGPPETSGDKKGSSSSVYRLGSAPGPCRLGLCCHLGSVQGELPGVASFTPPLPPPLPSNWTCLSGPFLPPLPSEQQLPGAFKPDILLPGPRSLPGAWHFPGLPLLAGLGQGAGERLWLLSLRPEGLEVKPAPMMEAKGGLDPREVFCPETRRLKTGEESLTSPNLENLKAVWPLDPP
Summary of the method: as §1

[13] = target: T8, ETS2 (Homo sapiens, UniProt P15036 1-469); conditions: protein: recombinant; tags: N-terminal GST; dsDNA, one strand shown
T8 sequence: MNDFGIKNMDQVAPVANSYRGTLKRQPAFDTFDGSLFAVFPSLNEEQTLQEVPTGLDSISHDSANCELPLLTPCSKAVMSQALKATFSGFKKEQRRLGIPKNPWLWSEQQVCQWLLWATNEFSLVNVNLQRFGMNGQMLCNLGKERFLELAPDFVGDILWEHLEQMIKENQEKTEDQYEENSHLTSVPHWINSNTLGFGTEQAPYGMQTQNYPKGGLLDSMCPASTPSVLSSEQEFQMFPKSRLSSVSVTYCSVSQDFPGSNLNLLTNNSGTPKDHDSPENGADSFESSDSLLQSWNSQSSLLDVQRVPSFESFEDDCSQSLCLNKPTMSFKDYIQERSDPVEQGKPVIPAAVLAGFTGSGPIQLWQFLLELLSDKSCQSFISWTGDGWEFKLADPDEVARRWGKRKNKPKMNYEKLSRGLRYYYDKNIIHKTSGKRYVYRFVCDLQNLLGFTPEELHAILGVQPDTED
Summary of the method: as §1

[14] = target: T9, SPDEF (Homo sapiens, UniProt O95238 1-335); conditions: protein: recombinant; tags: N-terminal GST; dsDNA, one strand shown
T9 sequence: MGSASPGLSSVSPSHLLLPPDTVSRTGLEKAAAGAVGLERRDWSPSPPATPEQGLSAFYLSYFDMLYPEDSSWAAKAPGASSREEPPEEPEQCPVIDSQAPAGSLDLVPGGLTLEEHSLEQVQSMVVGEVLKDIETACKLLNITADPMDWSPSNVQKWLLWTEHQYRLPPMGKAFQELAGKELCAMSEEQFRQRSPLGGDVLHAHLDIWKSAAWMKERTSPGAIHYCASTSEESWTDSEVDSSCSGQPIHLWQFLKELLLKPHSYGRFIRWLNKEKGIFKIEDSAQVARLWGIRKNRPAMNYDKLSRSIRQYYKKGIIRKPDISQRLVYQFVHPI
Summary of the method: as §1

[15] = target: T10, ETV7 (Homo sapiens, UniProt Q9Y603 1-341); conditions: protein: recombinant; tags: N-terminal GST; dsDNA, one strand shown
T10 sequence: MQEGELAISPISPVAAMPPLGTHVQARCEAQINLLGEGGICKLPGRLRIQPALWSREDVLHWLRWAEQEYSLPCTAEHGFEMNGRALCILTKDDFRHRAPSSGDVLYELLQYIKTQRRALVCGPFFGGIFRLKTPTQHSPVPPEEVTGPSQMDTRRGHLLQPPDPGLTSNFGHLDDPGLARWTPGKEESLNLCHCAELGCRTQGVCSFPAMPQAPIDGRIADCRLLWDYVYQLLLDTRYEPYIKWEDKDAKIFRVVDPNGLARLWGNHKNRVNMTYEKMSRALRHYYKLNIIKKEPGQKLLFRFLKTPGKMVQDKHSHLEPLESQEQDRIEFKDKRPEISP
Summary of the method: as §1

[16] = target: T11, ELF5 (Homo sapiens, UniProt Q9UKW6-2 1-255); conditions: protein: recombinant; tags: N-terminal GST; dsDNA, one strand shown
T11 sequence: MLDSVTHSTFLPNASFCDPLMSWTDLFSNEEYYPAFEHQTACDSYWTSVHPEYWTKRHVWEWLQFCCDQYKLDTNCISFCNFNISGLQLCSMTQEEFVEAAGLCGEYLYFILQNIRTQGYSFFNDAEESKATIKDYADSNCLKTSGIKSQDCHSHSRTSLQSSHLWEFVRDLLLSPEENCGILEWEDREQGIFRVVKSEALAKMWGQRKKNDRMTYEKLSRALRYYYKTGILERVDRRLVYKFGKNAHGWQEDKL
Summary of the method: as §1

[17] = target: T12, ETV3 (Homo sapiens, UniProt P41162-2 1-143); conditions: protein: recombinant; tags: N-terminal GST; dsDNA, one strand shown
T12 sequence: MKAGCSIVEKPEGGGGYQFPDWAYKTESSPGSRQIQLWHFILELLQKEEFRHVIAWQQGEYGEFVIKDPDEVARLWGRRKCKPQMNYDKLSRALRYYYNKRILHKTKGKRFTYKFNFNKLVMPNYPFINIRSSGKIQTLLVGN
Summary of the method: as §1

[18] = target: ETV6 (Homo sapiens, UniProt P41212 1-452); conditions: protein: recombinant; tags: N-terminal GST; dsDNA, one strand shown
Summary of the method: as §1

Chain of ETV5 (P41161 whole entry): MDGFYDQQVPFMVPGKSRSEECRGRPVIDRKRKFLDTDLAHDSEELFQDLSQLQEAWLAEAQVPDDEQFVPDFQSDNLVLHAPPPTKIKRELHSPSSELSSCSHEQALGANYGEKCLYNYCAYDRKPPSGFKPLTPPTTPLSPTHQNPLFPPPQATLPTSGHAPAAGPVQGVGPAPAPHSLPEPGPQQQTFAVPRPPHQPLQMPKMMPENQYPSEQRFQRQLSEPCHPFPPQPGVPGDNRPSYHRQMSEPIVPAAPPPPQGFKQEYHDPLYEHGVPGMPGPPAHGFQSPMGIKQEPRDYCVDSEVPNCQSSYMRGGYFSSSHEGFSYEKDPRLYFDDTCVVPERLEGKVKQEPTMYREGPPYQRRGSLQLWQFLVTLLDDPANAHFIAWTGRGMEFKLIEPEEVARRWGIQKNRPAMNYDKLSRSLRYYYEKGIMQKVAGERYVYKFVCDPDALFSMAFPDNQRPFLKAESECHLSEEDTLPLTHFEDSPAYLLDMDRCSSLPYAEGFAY
Chain of ETV6 (P41212 whole entry): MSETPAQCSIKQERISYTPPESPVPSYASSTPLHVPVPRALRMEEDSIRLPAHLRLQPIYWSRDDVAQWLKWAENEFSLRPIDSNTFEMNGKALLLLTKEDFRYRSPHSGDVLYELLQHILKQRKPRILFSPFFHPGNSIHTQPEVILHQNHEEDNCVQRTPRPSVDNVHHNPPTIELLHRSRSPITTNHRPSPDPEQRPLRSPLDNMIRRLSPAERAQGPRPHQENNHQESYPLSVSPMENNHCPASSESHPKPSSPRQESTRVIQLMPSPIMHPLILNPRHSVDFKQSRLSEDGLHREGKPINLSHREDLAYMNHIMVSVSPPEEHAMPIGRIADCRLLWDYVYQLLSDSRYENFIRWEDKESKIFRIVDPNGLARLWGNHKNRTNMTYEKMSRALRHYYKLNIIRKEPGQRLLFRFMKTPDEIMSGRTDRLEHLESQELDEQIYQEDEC
Chain of HSF1 (Q00613 whole entry): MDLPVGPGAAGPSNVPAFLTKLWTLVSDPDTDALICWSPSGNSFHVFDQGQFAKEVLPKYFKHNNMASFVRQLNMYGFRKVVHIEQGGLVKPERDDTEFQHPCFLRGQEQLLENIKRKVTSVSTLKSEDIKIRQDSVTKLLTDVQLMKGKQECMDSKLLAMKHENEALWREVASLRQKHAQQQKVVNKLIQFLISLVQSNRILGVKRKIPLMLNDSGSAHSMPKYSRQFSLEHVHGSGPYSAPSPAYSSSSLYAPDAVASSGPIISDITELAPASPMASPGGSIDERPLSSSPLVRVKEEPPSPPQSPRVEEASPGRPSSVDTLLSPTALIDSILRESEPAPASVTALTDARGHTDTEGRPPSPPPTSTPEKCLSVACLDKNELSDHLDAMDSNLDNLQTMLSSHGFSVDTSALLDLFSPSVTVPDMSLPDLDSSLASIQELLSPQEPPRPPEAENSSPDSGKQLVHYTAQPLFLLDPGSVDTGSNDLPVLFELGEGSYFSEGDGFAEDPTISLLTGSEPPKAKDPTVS
Chain of ETV1 (P50549 whole entry): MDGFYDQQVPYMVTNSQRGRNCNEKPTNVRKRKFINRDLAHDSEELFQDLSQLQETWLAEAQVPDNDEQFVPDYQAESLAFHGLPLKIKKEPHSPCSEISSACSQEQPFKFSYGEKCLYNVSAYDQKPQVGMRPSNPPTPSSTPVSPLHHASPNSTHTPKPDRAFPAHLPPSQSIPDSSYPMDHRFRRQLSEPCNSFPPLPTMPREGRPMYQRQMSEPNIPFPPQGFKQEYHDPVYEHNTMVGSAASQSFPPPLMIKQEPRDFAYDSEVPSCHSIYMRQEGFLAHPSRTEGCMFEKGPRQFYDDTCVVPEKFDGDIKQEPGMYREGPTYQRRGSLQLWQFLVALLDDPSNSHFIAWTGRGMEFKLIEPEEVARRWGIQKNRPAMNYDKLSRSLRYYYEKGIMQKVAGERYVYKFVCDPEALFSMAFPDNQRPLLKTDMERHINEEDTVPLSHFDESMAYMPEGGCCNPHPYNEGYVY
Chain of ELF4 (Q99607 whole entry): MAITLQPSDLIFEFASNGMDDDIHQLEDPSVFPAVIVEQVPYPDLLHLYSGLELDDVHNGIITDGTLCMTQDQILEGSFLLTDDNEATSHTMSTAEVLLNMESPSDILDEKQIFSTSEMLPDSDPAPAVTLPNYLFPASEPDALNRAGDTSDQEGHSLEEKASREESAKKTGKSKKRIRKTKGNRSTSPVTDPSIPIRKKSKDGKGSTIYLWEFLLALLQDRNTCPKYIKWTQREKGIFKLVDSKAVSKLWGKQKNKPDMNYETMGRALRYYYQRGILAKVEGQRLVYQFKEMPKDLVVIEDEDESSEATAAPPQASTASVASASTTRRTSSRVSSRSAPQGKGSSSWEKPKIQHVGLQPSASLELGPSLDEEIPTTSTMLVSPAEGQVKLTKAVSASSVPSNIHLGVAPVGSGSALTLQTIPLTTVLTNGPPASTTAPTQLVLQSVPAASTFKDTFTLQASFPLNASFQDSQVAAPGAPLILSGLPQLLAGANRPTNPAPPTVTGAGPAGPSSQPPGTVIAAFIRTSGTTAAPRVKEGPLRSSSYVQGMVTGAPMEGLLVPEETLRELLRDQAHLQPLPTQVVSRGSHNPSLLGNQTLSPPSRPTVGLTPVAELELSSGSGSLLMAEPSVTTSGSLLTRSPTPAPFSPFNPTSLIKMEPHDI
Chain of CRX (O43186 whole entry): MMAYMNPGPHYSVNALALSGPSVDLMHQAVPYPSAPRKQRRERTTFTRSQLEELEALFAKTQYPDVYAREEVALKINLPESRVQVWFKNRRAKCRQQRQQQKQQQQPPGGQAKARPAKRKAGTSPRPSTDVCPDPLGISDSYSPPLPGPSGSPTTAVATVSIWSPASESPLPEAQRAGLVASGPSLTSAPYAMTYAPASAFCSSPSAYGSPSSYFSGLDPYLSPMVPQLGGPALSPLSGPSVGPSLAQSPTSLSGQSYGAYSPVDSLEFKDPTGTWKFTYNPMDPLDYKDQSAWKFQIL

Sequence	binding signal [1]	binding signal [2]	binding signal [3]	binding signal [4]	binding signal [5]	binding signal [6]	binding signal [7]	binding signal [8]	binding signal [9]	binding signal [10]	binding signal [11]	binding signal [12]	binding signal [13]	binding signal [14]	binding signal [15]	binding signal [16]	binding signal [17]	binding signal [18]
CCTTCT	1.59 fold enrichment (6-mer frequency, TF over GST control)	1.59 fold enrichment (6-mer frequency, TF over GST control)	2.98 fold enrichment (6-mer frequency, TF over GST control)	1.63 fold enrichment (6-mer frequency, TF over GST control)	1.76 fold enrichment (6-mer frequency, TF over GST control)	1.68 fold enrichment (6-mer frequency, TF over GST control)	1.65 fold enrichment (6-mer frequency, TF over GST control)	1.54 fold enrichment (6-mer frequency, TF over GST control)	1.92 fold enrichment (6-mer frequency, TF over GST control)	1.63 fold enrichment (6-mer frequency, TF over GST control)	1.5 fold enrichment (6-mer frequency, TF over GST control)	1.62 fold enrichment (6-mer frequency, TF over GST control)	1.53 fold enrichment (6-mer frequency, TF over GST control)	1.84 fold enrichment (6-mer frequency, TF over GST control)	1.45 fold enrichment (6-mer frequency, TF over GST control)	1.86 fold enrichment (6-mer frequency, TF over GST control)	1.44 fold enrichment (6-mer frequency, TF over GST control)	1.58 fold enrichment (6-mer frequency, TF over GST control)
AAAAGC	1.21 fold enrichment (6-mer frequency, TF over GST control)	1.29 fold enrichment (6-mer frequency, TF over GST control)	1.3 fold enrichment (6-mer frequency, TF over GST control)	1.2 fold enrichment (6-mer frequency, TF over GST control)	1.17 fold enrichment (6-mer frequency, TF over GST control)	1.3 fold enrichment (6-mer frequency, TF over GST control)	1.28 fold enrichment (6-mer frequency, TF over GST control)	1.22 fold enrichment (6-mer frequency, TF over GST control)	1.43 fold enrichment (6-mer frequency, TF over GST control)	1.19 fold enrichment (6-mer frequency, TF over GST control)	1.15 fold enrichment (6-mer frequency, TF over GST control)	1.23 fold enrichment (6-mer frequency, TF over GST control)	1.15 fold enrichment (6-mer frequency, TF over GST control)	1.07 fold enrichment (6-mer frequency, TF over GST control)	1.35 fold enrichment (6-mer frequency, TF over GST control)	1.26 fold enrichment (6-mer frequency, TF over GST control)	1.22 fold enrichment (6-mer frequency, TF over GST control)	1.26 fold enrichment (6-mer frequency, TF over GST control)
